According to PubChem BioAssay (NCATS):
“And” between values parts separate entries of the source, which are not always exact repeats. Equal entries are not always repeated. Inconclusive results are not listed. The source made the active and inactive calls. Calls come from the whole dose curve; as a rule, active = well fitted inhibition curve with a large enough effect; inconclusive = small, poorly fitted or top-dose-only effect; inactive = flat fitted curve, though single readings scatter. *1 amine or outer side, *2 acyl side, *3 side chain or, on linkers, in order; H or OH if unused. Where a SMILES comes first, the peptide text is derived from it. Bridges are numbered along the chain shown (N, C = ends). [ ]: non-standard residue; d: D form. The star is where a group is joined. X5 = NC1=N[C@@H]([C@H](N[*:1])C(=O)[*:2])C[C@H](O)N1; ΔAla(Z-3-ureido) = NC(=O)N/C=C(\N)C(=O)O; β3hOrn = NCCC[C@H](N)CC(=O)*; Dap = NC[C@H](N)C(=O)O

Tests used:
[1] = Drug repurposing screens with cells derived from glioblastoma tumor samples (AID 1345199); details: GBM patient neurospheres viability, ATP luminescence, 48 h; note: nearly all actives have a fitted effect of over 40% in size
Summary of the method: (§1)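 Four patient lines of CD133+ GBM neurospheres were screened at several concentrations; hits were retested in those lines plus three slower-growing GBM lines, using 48-hour treatment and ATP-based viability.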

astro = control astrocytes; assay: as above; details: viability, ATP luminescence, 48 h; series mostly up to 45.9 µM
Summary of the method: as §1

[2] = at 45.9 µM (top of the series), tumour line B
[3] = at 45.9 µM (top of the series), tumour line D
[4] = at 46.1 µM (top of the series), tumour line C
[5] = at 46 µM (top of the series), tumour line A
[6] = at 20 µM (top of the series), tumour line C
[7] = at 21.2 µM (top of the series), tumour line B
[8] = at 21.2 µM (top of the series), tumour line D
% is set by controls: 0 for no effect and ±100 for the full control effect; potency is the fitted concentration of half-maximal effect.

CC12CCC(C1)C(C)(C)C2=O (stereo not drawn)
inactive: activity, negative = cell killing [1, 2] -4.04% | activity, negative = cell killing [1, 3] -4.98% | activity, negative = cell killing [1, 4] 19.6%

CCCCC/C=C\C/C=C\C/C=C\CCCCC(=O)O
inactive: activity, negative = cell killing [1, 2] -11.2% | activity, negative = cell killing [1, 3] 2.8% | activity, negative = cell killing [1, 4] 1.83%

CSCCC(N)C(=O)O (stereo not drawn)
inactive: activity, negative = cell killing [1, 2] -9.94% | activity, negative = cell killing [1, 3] -6.77% | activity, negative = cell killing [1, 5] -11.9% | activity, negative = cell killing [1, 4] -3.8%

COc1cc(C)c(/C=C/C(C)=C/C=C/C(C)=C/C(=O)O)c(C)c1C
inactive: activity, negative = cell killing [1, 2] -16.3% | activity, negative = cell killing [1, 3] 8.72% | activity, negative = cell killing [1, 4] -9.52%

O=P(O)(O)OC[C@H]1O[C@](O)(COP(=O)(O)O)[C@@H](O)[C@@H]1O
inactive: activity, negative = cell killing [1, 2] -4.16% | activity, negative = cell killing [1, 3] -21.7% | activity, negative = cell killing [1, 5] -47.3% | activity, negative = cell killing [1, 4] -3.41%

CC(C)C[C@H](NC(=O)[C@@H](COC(C)(C)C)NC(=O)[C@H](Cc1ccc(O)cc1)NC(=O)[C@H](CO)NC(=O)[C@H](Cc1c[nH]c2ccccc12)NC(=O)[C@H](Cc1cnc[nH]1)NC(=O)[C@@H]1CCC(=O)N1)C(=O)N[C@@H](CCCN=C(N)N)C(=O)N1CCC[C@H]1C(=O)NNC(N)=O
inactive: activity, negative = cell killing [1, 2] -16.4% and -7.35% | activity, negative = cell killing [1, 3] -27.1% and -14% | activity, negative = cell killing [1, 5] -28.3% and -17.4% | activity, negative = cell killing [1, 4] -8.14% and 8.02%

CC(C)(C)c1ccc2c(S(=O)(=O)O)c(C(C)(C)C)ccc2c1
inactive: activity, negative = cell killing [1, 2] 0.454% | activity, negative = cell killing [1, 3] 6.66% | activity, negative = cell killing [1, 5] -27.1% | activity, negative = cell killing [1, 4] -16.6% | activity, negative = cell killing ([1]; at 91.6 µM (top of the series), tumour line B) -24.2% | activity, negative = cell killing ([1]; at 91.6 µM (top of the series), tumour line D) -20.7% | activity, negative = cell killing ([1]; at 99.2 µM (top of the series), tumour line C) -7.16% | Potency (astro)

O=C(/C=C/c1cccc(F)c1)NC1CC1
inactive: activity, negative = cell killing [1, 2] -18.1% | activity, negative = cell killing [1, 3] -4.02% | activity, negative = cell killing [1, 4] -17.9%

NCCC[C@H](N)CC(=O)N[C@H]1CNC(=O)[C@H]([C@H]2C[C@H](O)NC(N)=N2)NC(=O)/C(=C/NC(N)=O)NC(=O)[C@H](CO)NC(=O)[C@H](CO)NC1=O (β3hOrn-[Dap]SS[ΔAla(Z-3-ureido)][X5]; lactam 1-C)
inactive: activity, negative = cell killing [1, 2] -0.927% | activity, negative = cell killing [1, 3] -12.2% | activity, negative = cell killing [1, 5] -14.8% | activity, negative = cell killing [1, 4] -14%

CC(C)=CCC/C(C)=C/CC/C(C)=C/CC/C(C)=C/CC1=C(C)C(=O)c2ccccc2C1=O
active: Potency ([1]; tumour line A) 10 µM | Potency ([1]; tumour line C) 23.1 µM
inactive: activity, negative = cell killing [1, 2] -29.7%

C=Cc1c(C)c2cc3nc(cc4[nH]c(cc5nc(cc1[nH]2)C(C)=C5CCC(=O)OC)c(CCC(=O)O)c4C)[C@@]1(C)C3=CC=C(C(=O)OC)[C@H]1C(=O)OC
inactive: activity, negative = cell killing [1, 2] -5.62% | activity, negative = cell killing [1, 3] -3.48% | activity, negative = cell killing [1, 5] -5.65% | activity, negative = cell killing [1, 4] -20.1% | Potency (astro)

CC1(C)S[C@@H]2[C@H](NC(=O)C3(N)CCCCC3)C(=O)N2[C@H]1C(=O)O
inactive: activity, negative = cell killing [1, 2] -3.31% | activity, negative = cell killing [1, 3] -4.88% | activity, negative = cell killing [1, 5] -7.56% | activity, negative = cell killing [1, 4] -20.1%

O=C1CCC(c2ccccc2)(C2CCN(Cc3ccccc3)CC2)C(=O)N1 (stereo not drawn)
inactive: activity, negative = cell killing [1, 2] -26.8% | activity, negative = cell killing [1, 3] -22.6% | activity, negative = cell killing [1, 4] -22.6% | Potency (astro)
active: Potency ([1]; tumour line A) 11.2 µM

CC(C)c1nc(N(C)S(C)(=O)=O)nc(-c2ccc(F)cc2)c1/C=C/C(O)CC(O)CC(=O)O (stereo not drawn)
active: Potency ([1]; tumour line A) 3.55 µM | Potency ([1]; tumour line D) 17.8 µM | Potency (astro) 10 µM
inactive: activity, negative = cell killing [1, 2] -27.3% | activity, negative = cell killing [1, 4] -19%

CC(C)(CO)[C@@H](O)C(=O)NCCC(=O)NCCSSCCNC(=O)CCNC(=O)[C@H](O)C(C)(C)CO
inactive: activity, negative = cell killing [1, 2] -16.4% | activity, negative = cell killing [1, 3] -15.1% | activity, negative = cell killing [1, 5] -16.6% | activity, negative = cell killing [1, 4] -15.9% | Potency (astro)

CC(=O)Nc1ccc(OC(C)=O)cc1
inactive: activity, negative = cell killing [1, 2] -2.78% | activity, negative = cell killing [1, 3] 2.27% | activity, negative = cell killing [1, 5] -21% | activity, negative = cell killing [1, 4] -27.8% | Potency (astro)

CCN1C(=O)NC(c2ccccc2)C1=O (stereo not drawn)
inactive: activity, negative = cell killing [1, 6] -11.1% | activity, negative = cell killing [1, 7] -3.29% | activity, negative = cell killing [1, 8] -11.8% | activity, negative = cell killing ([1]; at 21.3 µM (top of the series), tumour line A) -9.7% | Potency (astro)

C[C@@H]1O[C@@H](OC[C@H]2O[C@@H](Oc3c(-c4ccc(OCCO)c(OCCO)c4)oc4cc(OCCO)cc(O)c4c3=O)[C@H](O)[C@@H](O)[C@@H]2O)[C@H](O)[C@H](O)[C@H]1O
inactive: activity, negative = cell killing [1, 2] -5.23% | activity, negative = cell killing [1, 3] -14.3% | activity, negative = cell killing [1, 5] -13.8% | activity, negative = cell killing [1, 4] -13.8% | Potency (astro)

O=C(OC[C@H]1O[C@@H](OC(=O)c2cc(O)c(O)c(OC(=O)c3cc(O)c(O)c(O)c3)c2)[C@H](OC(=O)c2cc(O)c(O)c(OC(=O)c3cc(O)c(O)c(O)c3)c2)[C@@H](OC(=O)c2cc(O)c(O)c(OC(=O)c3cc(O)c(O)c(O)c3)c2)[C@@H]1OC(=O)c1cc(O)c(O)c(OC(=O)c2cc(O)c(O)c(O)c2)c1)c1cc(O)c(O)c(OC(=O)c2cc(O)c(O)c(O)c2)c1
active: Potency ([1]; tumour line A) 15.8 µM | Potency ([1]; tumour line B) 22.4 µM | Potency ([1]; tumour line D) 17.8 µM | Potency (astro) 2.82 µM
inactive: activity, negative = cell killing [1, 4] -14.4%

CCOC(=O)Oc1c(OC)cc(C(=O)O[C@@H]2C[C@@H]3CN4CCc5c([nH]c6cc(OC)ccc56)[C@H]4C[C@@H]3[C@H](C(=O)OC)[C@H]2OC)cc1OC
inactive: activity, negative = cell killing [1, 6] -3.41% | activity, negative = cell killing [1, 7] -4.13% | activity, negative = cell killing [1, 8] -4.51% | Potency (astro)
active: Potency ([1]; tumour line A) 5.62 µM

COC1=C(OC)C(=O)C(C/C=C(\C)CC/C=C(\C)CC/C=C(\C)CC/C=C(\C)CC/C=C(\C)CC/C=C(\C)CC/C=C(\C)CC/C=C(\C)CC/C=C(\C)CCC=C(C)C)=C(C)C1=O
inactive: activity, negative = cell killing [1, 2] 2.27% | activity, negative = cell killing [1, 3] -1.65% | activity, negative = cell killing [1, 5] -4.78% | activity, negative = cell killing [1, 4] 7.72% | Potency (astro)
